Where “and” joins values, the source holds several entries; their conditions need not be identical. Equal values may be shown once. Calls of active or inactive are those of the source.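 How the source made its calls, unless noted: active means normalized viability below 100% at a tested concentration; inactive means the rest.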
Experiments:
[1] = viability loss with induced miR-34 in A549 – imaging, A549 dox-inducible miR-34, nuclei and caspase counts, primary screen (AID 1347080;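 active means compounds whose cell count with miR-34 switched on is under 0.7 times the count with it off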); conditions: A549 miR-34 inducible, Hoechst nuclei count, 48 h
[2] = MELAS cybrid and Rieske KO viability enhancers – cell-based, MELAS cybrids, Rieske KO mouse fibroblasts, CellTiter-Glo, primary screen (AID 1508586;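 active means mean z-score across replicates of 1.96 or higher in either the MELAS or the Rieske mutant cell line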;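 further: z relative to plate mean and SD of compound and empty wells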); conditions: low glucose
[3] = drug combination growth inhibition, ovarian cancer – cell-based, oncology-focused library, rucaparib conditional, profiling panel (AID 1508598); conditions: patient-derived ovarian cancer cells, CellTiter-Glo viability, 144 h, stronger effect = lower value
[4] = growth inhibition, single agent or in combination, cell-based, chromothripsis tumors, cisplatin or BGB combos (AID 1671449; in the data active means inhibition above about 80%;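 further: cells exposed for 96 hours; 0% = vehicle DMSO and 100% = killing by high DMSO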); conditions: LFS_MB_P medulloblastoma cells
[5] = growth inhibition, single agent and combos, cell-based, chromothripsis tumors, cisplatin or BGB combos (AID 1671450; in the data active means inhibition above about 80%;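 further: cells exposed to compound for four days; 0% = vehicle DMSO and 100% = cell killing by high DMSO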); conditions: HDN33 neuroblastoma cells, stronger effect = higher value
[6] = growth inhibition, single agents and combos, ICB984, cell-based, cisplatin or BGB combos, synergistic combos for chromothripsis tumors (AID 1671451; call rule not given here;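 further: cells exposed for 96 hours before readout; 0% = vehicle DMSO and 100% = killing by high DMSO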); conditions: ICB984 medulloblastoma cells, drug combinations, stronger effect = higher value
[7] = growth inhibition, single agents and combos, LFS_MB_1R, cell-based, cisplatin or BGB combos, synergistic combos for chromothripsis tumors (AID 1671452; in the data active means inhibition above about 80%;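 further: cells exposed for 96 hours before readout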); conditions: LFS_MB_1R medulloblastoma cells, stronger effect = higher value
[8] = growth inhibition, single agents and combos, HTB85, cell-based, BGB or cisplatin IC20 combos, synergistic combos for chromothripsis tumors (AID 1671453; in the data active means inhibition above about 80%;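 further: cells exposed for 96 hours before readout; 0% = vehicle DMSO and 100% = high DMSO killing control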); conditions: HTB85 osteosarcoma cells, drug combinations, stronger effect = higher value
[9] = growth inhibition, single agents and combos, CRL2098, cell-based, BGB or cisplatin IC20 combos, synergistic combos for chromothripsis tumors (AID 1671454; in the data active means inhibition above about 80%;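 further: cells exposed for 96 h before readout; 0% = vehicle DMSO and 100% = killing by high DMSO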); conditions: CRL2098 osteosarcoma cells, drug combinations, stronger effect = higher value
[10] = growth inhibition, single agents and combos, HD-MB03, cell-based, BGB or cisplatin IC20 combos, synergistic combos for chromothripsis tumors (AID 1671455; in the data active means inhibition above about 83%;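 further: 0% = vehicle DMSO and 100% = high DMSO as cytotoxic control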); conditions: HD-MB03 medulloblastoma cells, stronger effect = higher value
[11] = growth inhibition, single agents and combos, UWB1.289, cell-based, BGB or cisplatin combos, synergistic combos for chromothripsis tumors (AID 1671456; in the data active means inhibition above about 80%;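 further: cells exposed to compound for four days; 0% = vehicle DMSO and 100% = killing by high DMSO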); conditions: UWB1.289 ovarian carcinoma cells, stronger effect = higher value
[12] = growth inhibition, single agents and combos, LFS_MB_2R, cell-based, cisplatin combos, synergistic combos for chromothripsis tumors (AID 1671457; in the data active means inhibition above about 80%;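 further: cells exposed to compound for four days before readout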); conditions: LFS_MB_2R medulloblastoma cells, stronger effect = higher value
[13] = growth inhibition, MDA-MB-436, cell-based, BGB or cisplatin combos, synergistic combos for chromothripsis tumors (AID 1671458; call rule not given here;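 further: cells exposed for 96 hours; 0% = vehicle DMSO and 100% = killing by high DMSO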); conditions: MDA-MB-436 breast carcinoma growth inhibition, drug combinations, stronger effect = higher value
[14] = UWB1.289_BRCA1 ovarian cancer growth, cell-based, BGB or cisplatin combinations (AID 1671459; in the data active means inhibition above about 80%); conditions: UWB1.289 BRCA1 ovarian carcinoma, drug combinations, stronger effect = higher value
[15] = BT084 cell growth, single and combined drugs, ICGC_MB145, cisplatin and BGB IC40 combos (AID 1671461; in the data active means inhibition above about 80%;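 further: cells exposed to drugs for 96 hours; 0% = vehicle DMSO and 100% = high DMSO full killing control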); conditions: BT084 medulloblastoma cells, drug combinations, stronger effect = higher value
[16] = RCMB18 cell growth, single agent and combined, cisplatin and BGB IC40 combos (AID 1671462; in the data active means inhibition above about 80%;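 further: cells exposed to compound for four days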); conditions: RCMB18 medulloblastoma cells, stronger effect = higher value
[17] = CRL1545 cell growth, single agent and combined, cisplatin and BGB IC20 combos (AID 1671464; in the data active means inhibition above about 80%;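 further: cells exposed to compound for 96 hours before readout; 0% = vehicle DMSO and 100% = high DMSO killing control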); conditions: CRL1545 osteosarcoma cells, stronger effect = higher value
[18] = measured here: combination with BGB IC40, at 0.05 µM
[19] = measured here: with BGB IC20 combination, at 0.5 µM
[20] = measured here: with cisplatin IC20 combination, at 0.5 µM
[21] = measured here: combination with cisplatin, at 0.5 µM
[22] = measured here: combination with cisplatin, at 5 µM

O=C(NCC1(c2nc(-c3ccccc3)cs2)CCOCC1)c1cccc(-c2noc(C(F)(F)F)n2)c1
fold change ([1]; stronger effect = lower value, cell number ratio, induced over uninduced): 0.836 (inactive)
fold change ([1]; measured here: relative caspase fold change +Dox/-Dox): 0.412
cell count ([1]; measured here: total cells with miR-34 induction, stronger effect = lower value): 6620
cell count ([1]; measured here: total cells without miR-34 induction): 7920
z-score ([2]; MELAS cybrid survival, CellTiter-Glo 48 h, stronger effect = higher value): 0.0872 (inactive)
z-score ([2]; Rieske KO mouse fibroblast survival, CellTiter-Glo 72 h): 0.109
viability ([3]; at 0.000305 µM, OCI-C5x cells, with rucaparib 10 µM, 100% = cells with rucaparib alone): 124% (inactive)
viability ([3]; at 0.000305 µM, OCI-C5x cells, without rucaparib): 111% (inactive)
viability ([3]; at 0.000305 µM, OCI-P5x cells, with rucaparib 20 µM, 100% = cells with rucaparib alone): 98.3% (active)
viability ([3]; at 0.000305 µM, OCI-P5x cells, without rucaparib): 94.3% (active)
viability ([3]; at 0.00122 µM, OCI-C5x cells, with rucaparib 10 µM, 100% = cells with rucaparib alone): 128% (inactive)
viability ([3]; at 0.00122 µM, OCI-C5x cells, without rucaparib): 113% (inactive)
viability ([3]; at 0.00122 µM, OCI-P5x cells, with rucaparib 20 µM, 100% = cells with rucaparib alone): 104% (inactive)
viability ([3]; at 0.00122 µM, OCI-P5x cells, without rucaparib): 101% (inactive)
viability ([3]; at 0.00488 µM, OCI-C5x cells, with rucaparib 10 µM, 100% = cells with rucaparib alone): 127% (inactive)
viability ([3]; at 0.00488 µM, OCI-C5x cells, without rucaparib): 117% (inactive)
viability ([3]; at 0.00488 µM, OCI-P5x cells, with rucaparib 20 µM, 100% = cells with rucaparib alone): 95.9% (active)
viability ([3]; at 0.00488 µM, OCI-P5x cells, without rucaparib): 97.2% (active)
viability ([3]; at 0.0195 µM, OCI-C5x cells, with rucaparib 10 µM, 100% = cells with rucaparib alone): 120% (inactive)
viability ([3]; at 0.0195 µM, OCI-C5x cells, without rucaparib): 104% (inactive)
viability ([3]; at 0.0195 µM, OCI-P5x cells, with rucaparib 20 µM, 100% = cells with rucaparib alone): 95.5% (active)
viability ([3]; at 0.0195 µM, OCI-P5x cells, without rucaparib): 89.1% (active)
viability ([3]; at 0.0781 µM, OCI-C5x cells, with rucaparib 10 µM, 100% = cells with rucaparib alone): 109% (inactive)
viability ([3]; at 0.0781 µM, OCI-C5x cells, without rucaparib): 106% (inactive)
viability ([3]; at 0.0781 µM, OCI-P5x cells, with rucaparib 20 µM, 100% = cells with rucaparib alone): 94% (active)
viability ([3]; at 0.0781 µM, OCI-P5x cells, without rucaparib): 94.9% (active)
viability ([3]; at 0.313 µM, OCI-C5x cells, with rucaparib 10 µM, 100% = cells with rucaparib alone): 132% (inactive)
viability ([3]; at 0.313 µM, OCI-C5x cells, without rucaparib): 102% (inactive)
viability ([3]; at 0.313 µM, OCI-P5x cells, with rucaparib 20 µM, 100% = cells with rucaparib alone): 95.8% (active)
viability ([3]; at 0.313 µM, OCI-P5x cells, without rucaparib): 90.7% (active)
viability ([3]; at 1.25 µM, OCI-C5x cells, with rucaparib 10 µM, 100% = cells with rucaparib alone): 135% (inactive)
viability ([3]; at 1.25 µM, OCI-C5x cells, without rucaparib): 117% (inactive)
viability ([3]; at 1.25 µM, OCI-P5x cells, with rucaparib 20 µM, 100% = cells with rucaparib alone): 88.1% (active)
viability ([3]; at 1.25 µM, OCI-P5x cells, without rucaparib): 89.8% (active)
viability ([3]; at 5 µM, OCI-C5x cells, with rucaparib 10 µM, 100% = cells with rucaparib alone): 158% (inactive)
viability ([3]; at 5 µM, OCI-C5x cells, without rucaparib): 127% (inactive)
viability ([3]; at 5 µM, OCI-P5x cells, with rucaparib 20 µM, 100% = cells with rucaparib alone): 78.7% (active)
viability ([3]; at 5 µM, OCI-P5x cells, without rucaparib): 84.2% (active)
inhibition ([4]; at 0.5 µM, stronger effect = higher value): 16.1% (inactive) and -6.25% (inactive)
inhibition ([4]; measured here: combination with BGB IC20, at 0.005 µM): 1.8% and 4.15%
inhibition ([4]; measured here: combination with BGB IC40, at 0.005 µM): 2.63% and 14.3%
inhibition [4, 18]: -10.8% and -1.22%
inhibition ([4]; measured here: combination with cisplatin, at 0.5 µM, stronger effect = higher value): 3.22% and -32.3%
inhibition ([4]; measured here: combination with cisplatin, at 5 µM, stronger effect = higher value): -16.9% and -3.34%
inhibition ([5]; BGB combo, at 5 µM): -23% and 15.5%
inhibition ([5]; at 0.5 µM): -32.5% (inactive) and 16.4% (inactive)
inhibition ([5]; cisplatin combo, at 5 µM): -16.3% and 0.452%
inhibition [5, 19]: -30.2% and 18.4%
inhibition [5, 20]: -45.4% and 11.4%
inhibition ([5]; single agent, at 5 µM): -5.15% and 25.1%
inhibition ([6]; BGB IC20 combo, at 0.005 µM): -22.9% and 2.76%
inhibition ([6]; BGB IC40 combo, at 0.005 µM): 9.28% and 13%
inhibition ([6]; BGB IC40 combo, at 0.05 µM): -3.89% and 21%
inhibition ([6]; at 0.5 µM): -16.1% (inactive) and 2.22% (inactive)
inhibition ([6]; cisplatin combo, at 0.05 µM): -6.8% and 18.1%
inhibition ([6]; cisplatin combo, at 0.5 µM): -20% and 9.29%
inhibition ([6]; cisplatin combo, at 5 µM): -12.6% and -9.9%
inhibition ([6]; measured here: 5 uM single agent, at 5 µM): -22.5% and 19.3%
inhibition ([7]; at 0.5 µM): -33% (inactive) and -1.8% (inactive)
inhibition [7, 18]: -32.4% and 10.2%
inhibition [7, 21]: -76.1% and -10.4%
inhibition [7, 22]: -10.4% and -0.263%
inhibition ([8]; at 0.5 µM): -28.5% (inactive) and 1.8% (inactive)
inhibition ([8]; measured here: with BGB IC20, at 0.5 µM): -38.8% and -0.919%
inhibition ([8]; measured here: with BGB IC20, at 5 µM): -58.5% and 4.11%
inhibition ([8]; measured here: with cisplatin IC20, at 0.5 µM): -26.7% and 6.6%
inhibition ([8]; measured here: with cisplatin IC20, at 5 µM): -31.5% and 8.1%
inhibition ([8]; single agent, at 5 µM): -23.9% and 9.32%
inhibition ([9]; at 0.5 µM): -56.1% (inactive) and -1.16% (inactive)
inhibition ([9]; measured here: combination with BGB at IC20, at 0.5 µM): -61.3% and -10.8%
inhibition ([9]; measured here: combination with cisplatin at IC20, at 0.5 µM): -66.8% and 10.9%
inhibition ([10]; at 0.5 µM): -15.6% (inactive) and 10.1% (inactive)
inhibition ([10]; measured here: combo with BGB at IC20, at 0.5 µM): -9.59% and 1.06%
inhibition ([10]; measured here: combo with cisplatin at IC20, at 0.5 µM): -27.9% and 14.3%
inhibition ([11]; at 0.5 µM): -12.3% (inactive) and 13.4% (inactive)
inhibition ([11]; measured here: inhibition with BGB combination, at 0.05 µM): -8.63% and 3.2%
inhibition ([11]; measured here: inhibition with cisplatin combination, at 0.05 µM): 0.295% and 28.5%
inhibition ([12]; at 0.5 µM): 0.9% (inactive) and 4.52% (inactive)
inhibition [12, 21]: 0.458% and 8.71%
inhibition [12, 22]: -55.5% and 22.9%
inhibition ([13]; at 0.5 µM): -6.26% (inactive) and 2.54% (inactive)
inhibition ([13]; measured here: BGB combination, at 0.5 µM): -4.1% and 0.779%
inhibition ([13]; measured here: BGB combination, at 5 µM): -10.4% and -5.25%
inhibition ([13]; measured here: cisplatin combination, at 0.5 µM): -10.7% and 8.48%
inhibition ([13]; measured here: cisplatin combination, at 5 µM): -13.8% and 11%
inhibition ([14]; BGB combination, concentration series, at 5 µM): -15.2% and 14.2%
inhibition ([14]; at 0.5 µM): -10.2% (inactive) and 7.86% (inactive)
inhibition ([14]; cisplatin combination, concentration series, at 5 µM): 8.95% and 1.52%
inhibition ([15]; at 0.5 µM): -4.68% (inactive) and 10.6% (inactive)
inhibition ([15]; cisplatin combination, at 0.5 µM): -2.52% and 12.6%
inhibition ([15]; cisplatin combination, at 5 µM): 12.8% and 27.4%
inhibition ([15]; measured here: BGB IC40 combination 0.05 uM, at 0.05 µM): 16% and -10.3%
inhibition ([15]; single agent, at 5 µM): 15.3% and 24.7%
inhibition ([16]; at 0.5 µM): -34.6% (inactive) and 5.45% (inactive)
inhibition ([16]; cisplatin combo, at 5 µM): -80.8% and -19.2%
inhibition ([16]; measured here: BGB IC40 combination, at 0.05 µM): -21% and 1.81%
inhibition [16, 21]: -74.6% and 3.89%
inhibition ([16]; single agent, at 5 µM): 14.7% and 26.4%
inhibition ([17]; at 0.5 µM): -45.6% (inactive) and -15.7% (inactive)
inhibition [17, 19]: -23% and -21.2%
inhibition [17, 20]: -60.5% and -14.7%
inhibition ([17]; single agent, at 0.05 µM): -48% and 14.2%
inhibition ([17]; single agent, at 5 µM): 36.5% and 43.7%
